# Screening results as filed in PubChem.
# Hits are enriched below; roughly 19% of the tested compounds scored in any of these assays.
# RORg inh: inhibitors of mouse ROR gamma transcriptional activity; Drosophila S2 Gal4-RORgamma UAS-luciferase reporter, 20 h; Potency, µM (titrated, usually from 53.6 µM), for inactives: at the highest dose activity change, negative = inhibition, hits mostly inhibitors; P51450; 5.4% of 310,000 active; also: nearly all actives have a fitted effect of over 60% in size
# Target sequence (P51450 whole entry, looked up, the tested form may be a part): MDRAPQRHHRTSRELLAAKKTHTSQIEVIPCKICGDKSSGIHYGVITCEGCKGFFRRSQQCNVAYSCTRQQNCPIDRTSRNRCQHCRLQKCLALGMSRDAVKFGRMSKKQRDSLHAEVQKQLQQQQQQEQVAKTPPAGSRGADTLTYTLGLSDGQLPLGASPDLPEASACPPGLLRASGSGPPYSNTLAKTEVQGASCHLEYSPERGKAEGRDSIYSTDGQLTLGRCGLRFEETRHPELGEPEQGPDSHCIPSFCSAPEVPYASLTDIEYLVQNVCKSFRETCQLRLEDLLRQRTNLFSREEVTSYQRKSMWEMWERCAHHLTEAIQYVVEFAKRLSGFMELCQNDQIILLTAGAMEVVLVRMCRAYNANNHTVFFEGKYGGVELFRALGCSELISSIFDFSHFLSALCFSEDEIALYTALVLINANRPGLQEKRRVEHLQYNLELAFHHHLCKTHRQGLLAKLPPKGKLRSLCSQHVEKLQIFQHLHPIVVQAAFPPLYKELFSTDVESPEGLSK
#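 Luminescence from a UAS-regulated Photinus luciferase reporter in stably transfected Drosophila Schneider cells is measured; decreased signal marks ROR gamma inhibition. Fusion expression is induced by 700 uM copper sulfate for 20 hr.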
# TDP1 block: TDP1 (human) enzyme inhibition; recombinant TDP1, AlphaScreen DNA substrate cleavage; Potency, µM (titrated, usually from 130 µM), for the others: top-dose activity change, negative = inhibition, actives largely listed as inhibitors; 0.28% of 350,000 active; AID 485290; also: nearly all actives have a fitted effect of over 40% in size
#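 Steps: enzyme plus compound, 15 min RT; add biotin/phosphotyrosine-FITC oligonucleotide (15 nM final), react 5 min; add donor/acceptor beads (10 ug/ml final), 10 min; read AlphaScreen. Tdp1 at 1 nM final.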
# DT40 TDP1 CPT: growth inhibition of DT40 Tdp1-/-;hTDP1 cells with camptothecin (screen for TDP1 inhibitors); 12% of 420,000 active; AID 686979; chicken DT40 Tdp1-/-;hTDP1 cells + 20 nM CPT, ATP luminescence, 48 h; Potency, µM (doses to about 46.2 µM), for inactives: at the highest dose activity change, negative = growth inhibition, hits mostly inhibitors; also: nearly all actives have a fitted effect of over 55% in size
#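 Chicken DT40 Tdp1-/- cells complemented with human TDP1, 400 cells/well, exposed to compounds plus 20 nM camptothecin for at least 48 h at 37 C; viability read as ATP content by CellTiter-Glo luminescence.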
# VP16 counter: inhibits Gal4-VP16 luciferase reporter, ROR gamma counter-screen. Potency, µM (doses to about 53.6 µM), for the others: at the top dose activity, negative = inhibition, usual class: inhibitors. Drosophila S2 Gal4-VP16 UAS-luciferase, luminescence, 20 h. 3.5% of 310,000 active;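 also: Gal4-VP16 expression switched on by copper sulfate through the metallothionein promoter; nearly all actives have a fitted effect of over 50% in size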
# DT40 TDP1 no CPT: qHTS for Inhibitors of human tyrosyl-DNA phosphodiesterase 1 (TDP1): qHTS in cells in absence of CPT. DT40 Tdp1-/- hTDP1 cells, no CPT, ATP luminescence, 48 h. Potency, µM (doses to about 46.2 µM), for inactives: at the top dose activity change, negative = growth inhibition, usual class: inhibitors. 15% of 420,000 active. AID 686978, 2013; also: nearly all actives have a fitted effect of over 55% in size
#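 Camptothecin absent (DMSO only). Human TDP1-complemented DT40 knockout cells, 400 cells/well, 37 °C for minimum 48 hr; ATP measured via CellTiter-Glo, 30 min dark incubation, luminescence.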
# Starred values were filed as active, the others as inactive; ? = inconclusive; nt = no result shown; ! = not active in a repeat; [ ] = another dose, or the depositor's remark. Calls follow the shape of the dose curve; as a rule, active = well fitted curve in the direction sought with a large enough effect; inconclusive = small, poorly fitted or top-dose-only effect, or another doubt; inactive = no such curve, though single readings can be large; an effect the other way counts as inactive or inconclusive. % is scaled to controls: 0 for no effect and ±100 for the full control effect; potency is read from the fitted curve at half-maximal effect.
SMILES,RORg inh,TDP1 block,DT40 TDP1 CPT,VP16 counter,DT40 TDP1 no CPT
CCOC(=O)c1c(-c2ccccc2)csc1NC(=O)CCN1CCOCC1,-8.2%,5.6%,?,2.5%,23.1µM*
CCCN(C)CCCOc1cc2nc(N3CCCN(C)CC3)nc(NC3CCN(C)CC3)c2cc1OC,nt,nt,8.91µM*,nt,12.6µM*
COc1cccc(-c2cc3nc(-c4ccccc4)cc(N4CCC5(CC4)OCCO5)n3n2)c1,16.0%,?,?,-6.0%,20.6µM*
CCCOc1ccc(-c2c(C(=O)N/N=C/c3ccc(OCC)cc3)nnn2-c2nonc2N)cc1,10µM*,4.2%,-2.9%,10µM*,-14.2%
Cc1cccc(C(=O)N[C@H](C(=O)NCCc2ccc(Cl)cc2)C(C)C)c1,23.2%,0.0%,4.8%,18.3%,?
COc1ccc(OC)c(S(=O)(=O)N2CCC(C(=O)NCCc3ccc(OC)c(OC)c3)CC2)c1,?,5.3%,-6.3%,1.4%[0.365 µM],-21.1%
Cc1cccc(N2CCN(C(=O)Cn3nc(C)n4cccc4c3=O)CC2C)c1 (configuration not stated),-13.8%,8.6%,?,0.9%,-25.3%
S=C(N=Nc1ccccc1)NNc1ccccc1,?,11.0%,3.66µM*,5.5%,?
O=C(CC1C(=O)N(Cc2ccccc2)C(=S)N1CCN1CCOCC1)Nc1ccc(F)cc1 (configuration not stated),5.4%,2.4%,?,-3.9%,?
Cc1ccccc1CN1C2=NCCCN2c2ccccc21,-28.7%,3.8%,18.4µM*,-1.0%,18.4µM*
N#CC1(C#N)C(c2ccccc2)OC23CCCCC2C1(C#N)C(=N)O3 (configuration not stated),-1.4%[10 µM],-2.3%,-1.4%,2.3%,-15.5%
CCN(CC)C1CCN(C(=O)c2cc(COc3ccccc3SC)on2)C1 (configuration not stated),0.0%,6.3%,-11.7%,-13.1%,0.6%
Cc1nnc(SCC(=O)NC(=O)NCc2ccco2)s1,3.6%,-5.1%,5.9%,0.5%,11.4%
COc1ccc(-c2cc(=O)c3cc(F)ccc3[nH]2)cc1,-1.7%[96.6 µM],2.0%[234 µM],?,1.0%[96.6 µM],?
CCOC(=O)C1=C(c2ccccc2)OC(N)=C(C#N)C1c1ccncc1 (configuration not stated),?,2.4%,23.1µM*,?,?
COc1ccccc1CNC(=O)CCn1cnc2ccccc2c1=O,nt,nt,-2.6%,nt,-21.7%
CCOC(=O)C(CC)Sc1ccc2nnc(CCNS(=O)(=O)c3ccc(C)cc3)n2n1 (configuration not stated),nt,0.0%,?,nt,?
Cc1ccc(CNC(=O)c2cc(-c3ccccc3)nn2CC2CC(c3cccnc3)=NO2)cc1 (configuration not stated),nt,nt,-26.0%,nt,?
COc1ccc(CNC(=O)CCC(=O)N2CC3CCCN3c3ccccc32)c(OC)c1 (configuration not stated),nt,12.3%,18.4µM*,nt,20.6µM*
O=C(NCCCc1nc2ccccc2n1Cc1ccccc1Cl)C1CCCCC1,nt,0.0%,23.1µM*,nt,18.4µM*
CC(C)(C)OC(=O)C1C(=O)CC(C)(O)C(C(=O)OC(C)(C)C)C1c1cccnc1 (configuration not stated),-12.7%,3.6%,-9.9%,3.7%,-6.8%
Cc1cc(NC(=O)c2cccc(S(=O)(=O)N3CCCCCC3)c2)n(-c2ccccn2)n1,13.5%,3.0%,?,-6.4%,20.6µM*
Cn1c(C(=O)N2CCOCC2)cnc1Sc1ncc(C(F)(F)F)cc1Cl,-1.0%,4.2%,-4.1%,-3.6%,-0.8%
O=C1CCC/C(=N/Nc2ccc(Cl)cc2)C1,27.2%,10.7%,16.4µM*,?,7.31µM*
O=[N+]([O-])c1ccc(NC2CCCC2)cc1,?,2.4%,-26.9%,-3.1%,-14.5%
SMILES,RORg inh,TDP1 block,DT40 TDP1 CPT,VP16 counter,DT40 TDP1 no CPT
O=C(c1ccco1)N1CCN(Cc2cccc(F)c2)CC1,17.3%,-2.3%,-12.4%,0.0%,-12.9%
COC(=O)c1ccc(Cn2nc(-c3ccc(C)cc3)ccc2=O)cc1,-3.8%,4.7%,16.4µM*!,3.2%,?
O=C(NCCCn1ccnc1)c1sc2cc([N+](=O)[O-])ccc2c1Cl,nt,nt,13µM*,nt,16.4µM*
CC(C)(C)C(=O)N1CCN(c2c(Cl)cccc2[N+](=O)[O-])CC1,21.8%,-2.6%,-12.3%,9.4%[0.365 µM],-22.8%
O=C(CCC(=O)NNC(=S)Nc1ccccc1)NCc1ccccc1,10µM*,1.0%,13.9%,?,-11.4%
CN1CCN(C2=NC(=O)/C(=C/c3ccccc3OS(=O)(=O)c3ccccc3)S2)CC1,24.3%,nt,-15.6%,-9.1%,-21.5%
COc1cccc(/C=N/Nc2ccc([N+](=O)[O-])cn2)c1O,4.47µM*,nt,3.26µM*,7.08µM*,2.91µM*
Cc1nc(N2CCN(c3ccccn3)CC2)c2c(C)c(C(=O)Nc3c(C)cc(Br)cc3C)sc2n1,14.0%,8.2%,?,14.7%,?
